Source: PubChem BioAssay (National Center for Advancing Translational Sciences (NCATS))
A selection: hits, their analogues and other compounds. The true share with any hit is near 6.6%.
KB-V1 MDR tox = kills drug-selected multidrug resistant KB-V1 cells; Potency, µM (top dose mostly 46.1 µM), hits mostly cytotoxic; 3.4% of 400,000 active; AID 1347076; KB-V1 MDR cells viability, CellTiter-Glo, 72 h; further: on the % scale 0 is the no-effect control and ±100 the full control effect; nearly all actives have a fitted effect of over 60% in size
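Cells of the MDR subline KB-V1 are plated, dosed with compound at multiple concentrations, and incubated 72 h at 37 degrees C; CellTiter-Glo is then added and luminescence read after 10 min.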
SW480 rereplic = DNA re-replication induction in SW480 cells. SW480 DNA re-replication, Hoechst DNA content imaging, 48 h. Potency, µM (highest dose often 46.1 µM), for the others: at the top dose re-replication activation, hits mostly activators. 1.8% of 340,000 active; further: % of control where 0% means no effect; nearly all actives have a fitted effect of over 55% in size
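250 cells/well; 23 nL cpd via pin tool; 48 hr, 37 C, 5% CO2; Hoechst 40 min; imager read of total nuclear intensity, ex 405/em 500-530 nm.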
MCF10A rerep = inducers of DNA re-replication in MCF 10A breast cells; MCF 10A DNA re-replication, Hoechst nuclear intensity, 48 h; AID 624296; Potency, µM (series often up to 46.1 µM), for inactives: top-dose activity, positive = re-replication, usual class: activators; 2.9% of 350,000 active; further: % of control where 0% means no effect; nearly all actives have a fitted effect of over 50% in size
TSG101-PTAP inh = blocks PTAP/TSG101 interaction to inhibit HIV-1 budding. Q99816. Fluorescence polarization, FITC-PTAP peptide / Tsg101 binding. Potency, µM (highest dose often 115 µM), inactives show at the top dose activity change, negative = inhibition, hits mostly inhibitors. 340,000 tested, under 10 active. AID 493005; active means well fitted inhibition curve with a large enough effect in the main read-out, with a control signal flat, not every such curve was filed as active; inconclusive means small, poorly fitted or top-dose-only effect, or effect the other way, or a change in a side signal; inactive means no such curve, though single readings can be large or run the other way; further: % of control where 0% means no effect
Target sequence (Q99816 whole entry, looked up): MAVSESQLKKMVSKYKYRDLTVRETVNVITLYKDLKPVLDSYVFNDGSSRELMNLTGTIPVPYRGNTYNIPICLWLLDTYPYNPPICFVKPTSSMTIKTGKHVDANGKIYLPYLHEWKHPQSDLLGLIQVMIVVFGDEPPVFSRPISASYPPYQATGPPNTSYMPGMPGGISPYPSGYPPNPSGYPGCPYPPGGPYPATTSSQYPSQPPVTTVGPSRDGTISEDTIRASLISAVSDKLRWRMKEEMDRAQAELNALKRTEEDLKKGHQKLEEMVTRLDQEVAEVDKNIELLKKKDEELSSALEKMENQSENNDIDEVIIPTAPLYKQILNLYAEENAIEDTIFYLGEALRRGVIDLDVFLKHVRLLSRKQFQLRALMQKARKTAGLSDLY
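Fluorescence anisotropy tracks displacement of a FITC-tagged PTAP peptide (50 nM) from the Tsg101 binding domain (10 uM), following a 20 min room-temperature incubation at pH 7.5.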
RGS4 inh = human RGS4 inhibition. P49798. Transcreener GDP fluorescence polarization, RGS4-accelerated GTP hydrolysis. Potency, µM (top dose mostly 114 µM), for inactives: at the top dose activity change, negative = inhibition, usual class: inhibitors. 0.039% of 390,000 active. AID 504845; further: on the % scale 0 is the no-effect control and ±100 the full control effect; nearly all actives have a fitted effect of over 75% in size
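MLSMR compounds (23 nl, pin-transferred) preincubated 10 min at room temperature with a 500nM (2x) first reagent, then RGS4 at 900nM (2x) plus Transcreener GDP mix added; fluorescence polarization (620/688 nm) read before and after 90 min at 30 °C.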
KB-3-1 cytotox = kills parental KB-3-1 adenocarcinoma cells | KB-3-1 viability, CellTiter-Glo ATP luminescence, 72 h | Potency, µM (top dose mostly 46.1 µM), actives largely listed as cytotoxic | 1.4% of 400,000 active | AID 1347075; further: on the % scale 0 is the no-effect control and ±100 the full control effect; nearly all actives have a fitted effect of over 60% in size
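Cytotoxicity in the drug-sensitive parental line KB-3-1 was scored as loss of CellTiter-Glo luminescence following 72 h incubation with compound. Values come from curve fitting of normalized concentration-response data.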
Numbers without * were called inactive; i = inactive; ? = inconclusive; nt = no result given; [ ] = another dose, or the depositor's remark. Unless noted, the call rests on the fitted dose curve; in most records, active means well fitted curve in the direction sought with a large enough effect; inconclusive means small, poorly fitted or top-dose-only effect, or another doubt; inactive means no such curve, though single readings can be large; an effect the other way counts as inactive or inconclusive. Potency means the concentration at half of the fitted maximal effect.

SMILES	KB-V1 MDR tox	SW480 rereplic	MCF10A rerep	TSG101-PTAP inh	RGS4 inh	KB-3-1 cytotox
CCOC(=O)COc1ccc2ccccc2c1/C=C/[N+](=O)[O-]	?	?	?	-1.5%	?	18.4µM*
Cc1ccccc1CNc1ccc(C(CC(N)=O)NC(=O)c2ccc(Br)cc2)cc1[N+](=O)[O-] (centres undefined)	i	?	10.3µM*	-0.4%	7.5%	i
O=C(COc1ccc(S(=O)(=O)N2CCCC2)cc1)Nc1ccc(F)cc1	i	-34.8%	?	-2.7%	21.2%	i
Cc1cc2oc(=O)c(CC(=O)NCCCN(C)C)c(C)c2c2occ(C(C)(C)C)c12	?	9.2µM*	?	-4.0%	8.3%	?
O=C(Cn1cc(S(=O)(=O)N2CCN(c3ccccc3F)CC2)c2ccccc2c1=O)NCCCN1CCCCCC1	i	20.6µM*	?	-7.8%	-3.2%	i
CC(=O)N1CCCC1c1nc2ccccc2n1Cc1c(F)cccc1Cl (centres undefined)	i	nt	nt	nt	24.5%	i
CC(=O)Nc1ccccc1C(=O)C(=O)Nc1ccc(C)c(C)c1	?	1.4%	3.7%	-2.7%	4.0%	i
CCn1nc(C(=O)Nc2nc3ccc(C)cc3s2)c2ccccc2c1=O	i	20.6µM*	23.1µM*	-0.7%	-18.6%	i
COc1ccc(C(=O)NCC(=O)N/N=C/c2cccc(OC(=O)c3ccco3)c2)cc1OC	?	-7.0%	3.26µM*	-3.6%	-9.0%	i
COc1ccccc1CNC(=O)COc1cc2c(c3oc(=O)cc(C)c13)CCC(C)(C)O2	16.4µM*	?	?	-0.7%	-17.5%	i
COC(=O)c1ccc2c(=O)n(CCCCCC(=O)NCCc3ccc(Cl)cc3)c(=O)[nH]c2c1	i	nt	nt	nt	6.9%	i
Cc1ccc(NC(=S)/N=C(\N)Nc2nc(C)c3cc(C)ccc3n2)c(C)c1	?	-15.9%	?	-2.3%	-6.1%	i
COc1ccc2c(c1)c1ccc3c(c1n2C)C(=O)C=CC3=O	i	-4.9%	?	-6.9%	-73.8%	i
CCOc1cc(/C=N\NC(N)=O)cc(Br)c1OC(C)C	11.6µM*	?	?	-0.6%	3.5%	7.31µM*
COc1ccc(N(C)C(=O)CCC(=O)Nc2ccc3nc(N4CCOCC4)cc(C)c3c2)c(OC)c1	16.4µM*	9.4%	?	-4.8%	21.3%	?
Cc1ccc(S(=O)(=O)N2CCN(Cc3ccc4c(c3)OCO4)CC2)cc1	i	nt	nt	nt	-15.5%	i
O=C(C#Cc1ccccc1)c1cccc([N+](=O)[O-])c1	?	7.31µM*	2.91µM*	0.5%	?	i
CCN(CCS(=O)(=O)c1ccc(Cl)cc1)Cc1nc2ccccc2c(=O)[nH]1	7.31µM*	-7.4%	3.3%	-2.1%	6.7%	i
Cc1ccccc1Cn1c(=O)n(-c2ccc(Cl)cc2)c(=O)c2c3c(sc21)CCCC3	i	nt	nt	nt	-4.2%	i
c1ccc2sc(SSc3nc4ccccc4s3)nc2c1	nt	-0.7%	-1.9%	nt	nt	nt
COc1ccc(C=NN=C2c3ccccc3-c3ccccc32)cc1O	?	-1.3%	?	-3.9%	-10.3%	i
COc1ccc(CNC(=O)C(=O)NCC2CCCO2)cc1 (centres undefined)	i	-27.1%	?	-6.3%	-35.2%[11.4 µM]	18.4µM*
CCc1ccc(NC(=O)Cn2ncc3c(C)n(Cc4cccc(Cl)c4)c(C)c3c2=O)cc1	i	nt	nt	nt	4.3%	i
CCCSC1=C(C#N)C(c2ccc(OC)cc2)C2=C(CC(C)(C)CC2=O)N1 (centres undefined)	i	10.2%	?	-6.0%	-3.6%	i
Cn1cc(Cl)c(C(=O)Nc2nc3ccccc3s2)n1	18.4µM*	2.4%	-12.3%	-4.6%	-30.9%	i
